# Assay outcomes from PubChem.
# Rtt109 Vps75 = inhibitors of Candida albicans Rtt109/Vps75 histone acetyltransferase; Q5AAJ8; purified Rtt109/Vps75, ThioGlo CoA-SH fluorescence, 4 h; inhibition, % at 34.9 µM; hit rate 0.16% among 330,000; AID 540336;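 active means inhibition of at least 50% in every replicate; inconclusive means best replicate reaches 50% inhibition but some replicates fall short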
# Target sequence (Q5AAJ8 whole entry, looked up): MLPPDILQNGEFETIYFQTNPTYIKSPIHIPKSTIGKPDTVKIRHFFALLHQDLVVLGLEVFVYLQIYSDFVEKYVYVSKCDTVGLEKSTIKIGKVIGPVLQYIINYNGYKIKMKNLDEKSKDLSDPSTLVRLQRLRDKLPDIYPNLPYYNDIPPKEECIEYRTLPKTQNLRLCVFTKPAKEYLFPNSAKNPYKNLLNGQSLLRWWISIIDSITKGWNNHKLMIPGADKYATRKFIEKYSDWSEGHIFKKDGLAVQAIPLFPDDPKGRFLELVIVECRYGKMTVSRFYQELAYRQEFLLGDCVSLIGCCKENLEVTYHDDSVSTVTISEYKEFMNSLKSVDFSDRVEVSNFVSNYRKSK
# PglD inh = inhibitors of Campylobacter jejuni PglD acetyltransferase. purified PglD enzyme, DTNB colorimetric CoA detection. inhibition, % at 12.5 µM. hit rate 0.098% among 360,000. AID 602405; in the data active means inhibition above about 16%, passing the limit was not always enough; inconclusive means no clear call, values can overlap the other calls
# DENV2 CPE = inhibitors of DENV2 cytopathic effect | DENV2-infected cells, cytopathic effect rescue, plate reader | CPE inhibition, % at 9.99 µM | hit rate 1.7% among 350,000; in the data active means CPE inhibition above about 20%, passing the limit was not always enough; inconclusive means no clear call, values can overlap the other calls; tested in BHK-21 cells
# N-glyco inh = blocks N-linked glycosylation in D54 reporter cells; D54 ERlucT glycosylation luciferase reporter, 24 h; percent of 100 nM tunicamycin response; reporter increase, % at 12.5 µM; hit rate 0.23% among 360,000;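 active means mean luciferase reporter signal, scaled so untreated is 0 and the glycosylation-blocking control 100, at or above a set limit in every replicate; inconclusive means mean reaches the limit but not every replicate does; inactive means mean below the limit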;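 further: luciferase carries N-glycosylation sites so blocking glycosylation raises the light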
# A number is an active result; – = inactive; ? = inconclusive; · = not tested or not shown; ! = not confirmed by another sample. The full list was thinned out, with hits kept by preference.
SMILES,Rtt109 Vps75,PglD inh,DENV2 CPE,N-glyco inh
COC(=O)[C@H]1[C@H](CO)[C@H]2Cn3c(ccc(C4=CCCCC4)c3=O)[C@@H]1N2CC1CC1,·,–,–,·
Cc1ccc(-c2nc(N(C)C3CCN(C)CC3)c3ccccc3n2)cc1,?,–,·,49
CN(C)CC#Cc1ccc([C@@H]2[C@H]3CN(C(=O)Cc4ccccn4)CCCCN3[C@H]2CO)cc1,·,–,30,·
O=C(O)[C@@H]1[C@@H](CO)[C@@H]2Cn3c(cccc3=O)[C@H]1N2C(=O)c1ccccc1,·,–,–,·
CCOC(=O)[C@]12Cc3ccc(C)cc3[C@H]1N(C1CCCCC1)C(=O)c1cc(OC)ccc12,·,·,55,·
O=C(Cc1ccccn1)N1CCCCN2[C@H](CO)[C@H](c3ccc(-c4ccccc4)cc3)[C@@H]2C1,·,–,–,·
O=C(Cc1ccccn1)N1CCCCN2[C@H](C1)[C@H](c1ccc(-c3ccccc3)cc1)[C@@H]2CO,·,–,43,·
O=C(Cc1cccnc1)N1CCCCN2[C@H](CO)[C@@H](c3ccc(/C=C/c4ccccc4)cc3)[C@@H]2C1,·,–,–,·
O=C1CC(=O)N(Cc2ccccc2)C(=S)N1,–,–,23,–
C[C@H]1CN([C@@H](C)CO)C(=O)c2c(c3ccccc3n2C)-c2ccccc2CO[C@H]1CN(C)C(=O)Oc1ccccc1,·,·,81,·
O=C(Cc1ccccn1)N1CCCCN2[C@H](CO)[C@@H](c3ccc(-c4ccccc4)cc3)[C@H]2C1,·,–,–,·
O=c1[nH]c2ccccc2n1C1CCN(C(c2cccc3ccccc23)c2nnnn2-c2ccc3c(c2)OCCO3)CC1 (stereo unspecified),·,–,25,–
CCCC#Cc1ccc([C@@H]2[C@H]3CN(C(=O)Cc4ccccn4)CCCCN3[C@H]2CO)cc1,·,–,–,·
Cc1[nH]c2ccc(OCc3ccccc3)cc2c1CCN,–,–,–,–
C[C@H]1CC[C@H]2NCCN[C@H]2C1,56,·,–,–
C=CCCC1(C2=CCCCC2)C(=O)NC(=O)NC1=O,–,·,27,–
O=C(Cc1ccccn1)N1CCCCN2[C@@H](CO)[C@@H](c3ccc(Br)cc3)[C@@H]2C1,·,–,33,·
CNc1ccc2oc(C[C@H]3O[C@@]4(CC[C@H]3C)O[C@H]([C@H](C)C(=O)c3ccc[nH]3)[C@H](C)C[C@H]4C)nc2c1C(=O)O,–,–,43,–
CC12CC[C@H]3[C@@H](CCC4(O)C[C@H](O)CCC34/C=N/NC(=O)c3ccccc3[N+](=O)[O-])C1(O)CCC2C1=CC(=O)OC1 (stereo partly specified),–,–,–,30
O=c1[nH]c2ccccc2n1C1CCN(C(c2cc3ccccc3o2)c2nnnn2-c2ccc3c(c2)OCCO3)CC1 (stereo unspecified),·,–,–,–
CCCNC(=O)N1[C@@H]2Cn3c(ccc(-c4ccccc4OC)c3=O)[C@H]1[C@@H](C(=O)OC)[C@@H]2CO,·,–,·,·
c1cncc(-c2ccc(C3[C@H]4CNC[C@@H]3N4CC3CC3)cc2)c1 (stereo partly specified),·,·,–,·
O=c1[nH]c(O)c(/C=C2/C=CC(c3cc(Cl)ccc3Cl)=N2)c(=O)[nH]1,–,–,–,49
CC1=Nc2ccccc2/C1=C/c1c(O)[nH]c(=O)[nH]c1=O,–,–,–,–
Cc1c(CCC(=O)N2C[C@H]3C[C@@H](C2)c2cccc(=O)n2C3)c(=O)oc2c(C)c(O)ccc12,·,–,56,–
SMILES,Rtt109 Vps75,PglD inh,DENV2 CPE,N-glyco inh
OC[C@@H]1[C@@H]2c3ccccc3NC[C@@H]2N1Cc1cccnc1,·,–,–,·
COC(=O)C1=C(C)NC(C)=C(C(=O)OC)C1c1ccccc1[N+](=O)[O-],134!,–,–,–
COC(=O)[C@H]1N[C@H]2c3ccc(C4=CCCC4)c(=O)n3C[C@H]2[C@@H]1CO,·,–,128,·
COc1ccc(CCC(=O)N2C[C@H]3C[C@@H](C2)c2cccc(=O)n2C3)cc1,–,–,–,–
CCOC(=O)[C@]12Cc3ccc(C)cc3[C@H]1N(C1CCCCC1)C(=O)c1ccccc12,·,·,–,·
Cc1[nH]c2ccc(O)cc2c1CCN,–,–,55,–
COc1ccc(CC(=O)N2C[C@H]3C[C@@H](C2)c2cccc(=O)n2C3)cc1,–,–,27,–
COC(=O)[C@@H]1[C@@H](CO)[C@@H]2Cn3c(ccc(-c4ccc(F)cc4)c3=O)[C@H]1N2C(=O)c1ccccc1F,·,–,–,·
CCOS(C)(=O)=O,–,–,48,–
COC1C(O)C(C)OC(OC2C(Oc3cccc4c(O)c5c(=O)oc6ccc(C)c7c(=O)oc(c34)c5c67)OC(C)C(O)C2O)C1O (stereo unspecified),–,·,–,43
